Assay outcomes deposited in PubChem by National Center for Advancing Translational Sciences (NCATS).
Most compounds without a hit are left out; they make up all but 3.5% or so of the library.
Tb PYK inh: T. brucei pyruvate kinase inhibition. Q57TT1. TbPYK enzyme, Kinase-Glo Plus ATP luminescence, 45 min. Potency, µM (series often up to 76.8 µM), for the others: top-dose activity, negative = inhibition, actives largely listed as inhibitors. 410,000 compounds, 0.12% hits. AID 624173; note: % is set by controls: 0 for no effect and ±100 for the full control effect; nearly all actives have a fitted effect of over 50% in size
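Enzyme and substrate buffer are dispensed first and compound is pin-transferred. ADP at 130 uM final then starts the reaction, which runs 45 min at room temperature. Detection reagent is added for 10 min before luminescence is imaged.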
FBPA Giardia inh: Giardia lamblia aldolase inhibition; Potency, µM (doses to about 59.6 µM), for inactives: at the top dose activity, negative = inhibition, usual class: inhibitors; purified Giardia FBPA; 290,000 compounds, 0.71% hits; note: % is set by controls: 0 for no effect and ±100 for the full control effect; nearly all actives have a fitted effect of over 55% in size
Target sequence (A8B2U2 whole entry, looked up): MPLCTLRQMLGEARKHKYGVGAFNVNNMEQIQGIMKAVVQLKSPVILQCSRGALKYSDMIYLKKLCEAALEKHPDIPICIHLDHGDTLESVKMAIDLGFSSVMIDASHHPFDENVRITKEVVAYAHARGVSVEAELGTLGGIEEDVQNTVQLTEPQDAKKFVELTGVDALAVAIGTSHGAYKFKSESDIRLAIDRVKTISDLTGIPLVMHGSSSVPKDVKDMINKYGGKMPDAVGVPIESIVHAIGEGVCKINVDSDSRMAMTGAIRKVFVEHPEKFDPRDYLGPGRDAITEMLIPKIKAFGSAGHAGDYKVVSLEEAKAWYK
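40 nM FBPA preincubated 10 min at RT with compound (up to 57.5 uM final), then substrate plus GAPDH/TPI/NAD/arsenate coupling and diaphorase/resazurin added. Fluorescence read after 20 min at RT, 525/598 nm.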
RE007 growth inh: less growth of the S. pombe RE007 Vpr strain; S. pombe RE007 Vpr strain, BacTiter-Glo ATP luminescence, 24 h; Potency, µM (titrated, usually from 92.2 µM), inactives show at the top dose activity change, negative = less growth, hits mostly inhibitors; 360,000 compounds, 0.21% hits; active = well fitted falling curve with a large enough effect; inconclusive = small, poorly fitted or top-dose-only effect; inactive = no such curve, though single readings can be large or run the other way; note: % is set by controls: 0 for no effect and ±100 for the full control effect; nearly all actives have a fitted effect of over 50% in size
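Fission yeast RE007 carrying one integrated HIV-1 vpr copy, seeded at OD 0.01 in PMG+AL medium with 23 nL pinned compound. Grown 24 h at 30 degrees; viability read by BacTiter-Glo luminescence after 5 min.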
Sm TGR inh: S. mansoni TGR enzyme inhibition; Potency, µM (series often up to 114 µM), inactives show at the highest dose activity change, negative = inhibition, usual class: inhibitors; purified TGR, DTNB reduction, TNB absorbance 405 nm; AID 485364; Q962Y6; 360,000 compounds, 3% hits; note: % is set by controls: 0 for no effect and ±100 for the full control effect; nearly all actives have a fitted effect of over 60% in size
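Kinetic colorimetric format: TGR-catalysed, NADPH-driven DTNB reduction monitored via TNB absorbance. Enzyme dispensed at 20 nM; compound exposure 15 min at room temperature before reaction start.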
NS1 function inh: inhibitors of influenza NS1 protein function. 270,000 compounds, 0.4% hits. Potency, µM (doses to about 46.1 µM), inactives show at the top dose activity, positive = more growth; calls by dose curve; note: actives are rising curves; nearly all actives have a fitted effect of over 50% in size
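OD600 was taken as the measure of yeast growth restored by compound in an NS1-expressing S. cerevisiae strain. Cells had been washed out of glucose medium and diluted 1:100 into galactose -URA medium, pH 6.0.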
LmPK inh: inhibitors of Leishmania mexicana pyruvate kinase. Q27686. purified LmPK, Kinase-Glo ATP luminescence, 1 h. Potency, µM (titrated, usually from 57.5 µM), for inactives: at the highest dose activity change, negative = inhibition, usual class: inhibitors. 290,000 compounds, 0.37% hits. AID 1721; note: % is set by controls: 0 for no effect and ±100 for the full control effect
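Purified LmPK (0.1 nM) converted ADP (0.1 mM) to ATP with PEP (0.5 mM) in imidazole buffer pH 7.2 with KCl and MgCl2, 1 h at room temperature. ATP was read by Kinase-Glo luminescence; data normalized to uninhibited and no-enzyme controls.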
* hit, by the source's call; [ ] = dose if it differs, or a comment. Unless noted, calls come from the whole dose curve; as a rule, active = well fitted curve in the direction sought with a large enough effect; inconclusive = small, poorly fitted or top-dose-only effect, or another doubt; inactive = no such curve, though single readings can be large; an effect the other way counts as inactive or inconclusive. Potency is the fitted concentration of half-maximal effect.

For CCOc1ccc(NC(=O)c2oc3ccccc3c2NC(=O)c2ccc(OC)cc2OC)cc1 the results were Tb PYK inh -0.9% and Sm TGR inh 1.7%.
Screening CCOc1ccccc1C(=O)Nc1ccc(S(=O)(=O)Nc2onc(C)c2C)cc1 returned Tb PYK inh -1.3% and Sm TGR inh -0.7%.
`Cn1c(=O)oc2cc(S(=O)(=O)N3CCCC(C(=O)N4CC=C(c5ccccc5)CC4)C3)ccc21` (stereo not drawn) gave FBPA Giardia inh -22.3%, Sm TGR inh inconclusive, NS1 function inh 10µM* and LmPK inh 8.7%.
`COc1ccc(OC)c(N(CC(=O)NCCSCc2ccco2)S(=O)(=O)c2ccccc2)c1` gave Tb PYK inh -5.9%, RE007 growth inh -0.6%, Sm TGR inh 44.7µM*, NS1 function inh -0.9% and LmPK inh -3.0%.
`COc1ccc(N=N/C(=C\O)C(=O)c2cccs2)cc1` gave Tb PYK inh -4.8%, FBPA Giardia inh 0.0%, RE007 growth inh 38.0%, Sm TGR inh 12.0% and LmPK inh -0.7%.
Screening CC(C)(C)c1ccc(Oc2nc3ccccn3c(=O)c2/C=C(\C#N)c2nc3ccccc3s2)cc1 returned Tb PYK inh -24.7% and Sm TGR inh 3.16µM*.
For Cc1cccc(NC(=O)CCOc2ccccc2)c1C the results were Tb PYK inh -4.6%, FBPA Giardia inh 1.3%, RE007 growth inh -7.8%, Sm TGR inh 3.1%, NS1 function inh 1.8% and LmPK inh 4.1%.
For COC(=O)[C@@]1(Cc2ccc(OC)cc2)[C@H]2c3cc(C(=O)N(C)C)n(Cc4cccc5ccccc45)c3C[C@H]2CN1C(=O)c1ccccc1 the results were FBPA Giardia inh -5.5%.
Screening CNc1ccccc(C(=O)/C=C/c2ccccc2OC)c1=O returned Tb PYK inh -21.7%, FBPA Giardia inh 11.2µM*, RE007 growth inh -27.5%, Sm TGR inh 2.82µM*, NS1 function inh 5.6% and LmPK inh 2.0%.
CCOC(=O)NNc1ccc2nonc2c1[N+](=O)[O-] was read as Tb PYK inh -16.5%, FBPA Giardia inh 7.06µM*, RE007 growth inh 25.1µM*, Sm TGR inh 15.8µM*, NS1 function inh -34.9% and LmPK inh -1.2%.
`COC(=O)C1=C(C(=O)OC)[C@@H]2N(Cc3ccccc3)c3ccccc3[C@@]23C[C@@H](C(=O)OC)N(S(=O)(=O)c2ccc(OC)cc2)C3=N1` gave FBPA Giardia inh 6.8%[12.9 µM] and LmPK inh -2.2%[11.5 µM].
For Cc1ccc(NC(=O)CSc2ccc3nnc(CCNS(=O)(=O)c4ccccc4)n3n2)cc1Cl the results were Tb PYK inh -3.5% and Sm TGR inh -1.8%.
`CCCCC1C(=O)N(c2ccccc2)N(c2ccc(O)cc2)C1=O` (stereo not drawn) gave Tb PYK inh inconclusive, FBPA Giardia inh 0.0%, RE007 growth inh 3.4%[18.4 µM] and Sm TGR inh 10µM*.
For Cc1ccc(S(=O)(=O)N(C)C[C@H]2OCCCC[C@@H](C)Oc3ccc(N(C)C)cc3C(=O)N([C@H](C)CO)C[C@@H]2C)cc1 the results were Tb PYK inh 7.94µM* and RE007 growth inh 2.8%.
`COc1ccc(NC(=O)Cn2ccn(-c3ccc(F)c(F)c3)c(=O)c2=O)cc1Cl` gave Tb PYK inh 0.6% and Sm TGR inh -3.2%.
